Drawing on PubChem BioAssay AID431 (Sanford-Burnham Center for Chemical Genomics, 2006), this text covers cytotoxicity for 99 compounds.

SMILES strings stand for the structures. The whole screen tested about 63,000 compounds, of which about 1,100 (1.7%) were called active. The full list was thinned out, with actives kept by preference. Results with a measured potency or affinity are listed apart. Values without a mark were called inactive.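 Rule for the calls: active = compounds whose percent cytotoxicity in the single-dose primary screen, scaled between solvent and toxic-drug controls, exceeds 50; inactive = the rest.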

A short description of this test: cytotoxicity in KRAS-transformed pancreatic duct cells, primary screen, cell-based, fluorescence, HTS (AID 431).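 Note: 0% = DMSO solvent wells and 100% = doxorubicin-treated wells.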 Conditions: HPDE-C7K KRASV12 cells, Alamar Blue viability, 48 h; at 10 µM; active compounds read high.
As to `COc1ccccc1N1CCN(C(=O)c2nn(-c3ccccc3OC)c(=O)c3ccccc23)CC1`, the cytotoxicity is 4.9%.
As for `c1ccc(CNc2ncnc3c2cnn3-c2ccccc2)cc1`, the cytotoxicity is 36%.
`Cc1cc(C(=O)COc2ncnc3sccc23)c(C)n1C1CC1`: the cytotoxicity is -0.1%.
For the compound `COc1cc2nc(-c3ccccc3)nc(N3CCCC3)c2cc1OC`, the cytotoxicity is 27.3%.
Take `COCCN(CCOC)S(=O)(=O)c1ccc(C(=O)Nc2nnc(C)o2)cc1`: the cytotoxicity is -7.3%.
As to `CN1CCN(CCC(=O)N2c3ccccc3Sc3ccc(Cl)cc32)CC1`, the cytotoxicity is 35.1%.
In the case of `COc1ccc(-c2oc3ncn(CCN4CCOCC4)c(=N)c3c2-c2ccc(OC)cc2)cc1`, the cytotoxicity was 17.3%.
With `COc1ccccc1C1CC(=O)Nc2cc3c(cc21)OCCO3` (centres undefined), the cytotoxicity is 63.8% (active).
With `O=C(c1ccc(S(=O)(=O)N2CCCC2)cc1)N1CCN(Cc2ccc3c(c2)OCO3)CC1`, the cytotoxicity is 4.3%.
For `COC(=O)C1=C(N)OC2=C(C(=O)CC(C)(C)C2)C1c1ccoc1` (centres undefined), the cytotoxicity was -4%.
Take `CCOc1ccc(Cc2nn[nH]n2)cc1`: the cytotoxicity was -19.6%.
For the compound `CCOC(=O)c1c(CN2CCCCC2)n(C)c2cc(Br)c(OC)cc12`, the cytotoxicity was 16.9%.
The same measure for `CCCCCCc1cc2cc(C(=O)NC)c(=N)oc2cc1O`: 30.5%; for `O=S(=O)(Nc1ccc(S(=O)(=O)N2CCCCC2)cc1)c1cccs1`: -10.1%.
As for `COc1ccc(-c2nc(N)ncc2Oc2ccccc2Br)c(O)c1`, the cytotoxicity is 3.7%.
For the compound `COc1cc(C(=O)NCc2ccc(-c3nc4ccccc4o3)cc2)cc(OC)c1OC`, the cytotoxicity is 2.5%.
As to `O=C(CN1CCc2ccccc2C1)Nc1ccccc1N1CCCCCC1`, the cytotoxicity was 62.4% (active).
Regarding `CCn1c(SCC(=O)Nc2ccc(S(N)(=O)=O)cc2)nnc1-c1cccc(OC)c1`, the cytotoxicity is 6.1%.
With `C=CCSC1=N/C(=C\c2ccc3c(c2)OCO3)C(=O)S1` the figure was 52.9% (active).
`CCOC(=O)N1CCN(C(=O)c2ccc3c(c2)sc2nc(-c4ccc(OC)cc4)cn23)CC1`: the cytotoxicity was 19%.
With `O=C(O)c1cc(C(=O)O)c(-c2ccccc2)c(C(=O)O)c1` the figure was -12.8%; with `Cc1nc(-c2ccc(C(=O)O)cc2)cs1`, -9.4%; with `CC(C)OCC(O)CN` (centres undefined), -11.2%.
For `Cc1c(-c2nc(N)nc(Nc3ccccc3F)n2)oc2ccccc12`, the cytotoxicity was 14.6%.
For `CCN(CC)CCOc1ncnc2c1oc1ccccc12`, the cytotoxicity was -9.3%.
Take `CCOC(=O)Cc1nnc2c(Nc3ccccc3F)nc3nonc3n12`: the cytotoxicity was 53.8% (active).
For the compound `COc1cccc2c1C(=O)c1c(O)c3c(c(O)c1C2=O)C[C@@](O)(C(C)=O)C[C@@H]3O[C@H]1C[C@H](N)[C@H](O)[C@H](C)O1`, the cytotoxicity is 106% (active).
For `CC(C)OC(=O)CSc1nnc(-c2ccc(Cl)cc2Cl)n1N`, the cytotoxicity is -9.9%.
As for `O=C(NCc1ccco1)C(c1cccnc1)N(C(=O)Cn1nnc2ccccc21)c1ccc(F)cc1` (centres undefined), the cytotoxicity was 9.8%.
Consider `CC(=O)c1sc(NC(=O)C=C(C)C)nc1C`, for which the cytotoxicity is -0.4%.
With `CC(C)(C)C1CCc2onc(C(=O)NCc3ccc(F)cc3)c2C1` (centres undefined) the figure was -7%.
Regarding `COc1cc(S(=O)(=O)N(Cc2cccnc2)Cc2ccco2)ccc1-n1cnnn1`, the cytotoxicity is 6.5%.
With `CCC(c1nnnn1Cc1ccccc1)N(Cc1ccco1)Cc1cc2cc(OC)ccc2[nH]c1=O` (centres undefined), the cytotoxicity was 22.2%.
`CCCCCCOc1ccc(C(=O)n2cnc(N)n2)cc1`: the cytotoxicity is 82.6% (active).
`COc1cc2nc(N3CCN(C(=O)C4COc5ccccc5O4)CC3)nc(N)c2cc1OC` (centres undefined): the cytotoxicity was 43.4%.
`O=c1oc(-c2cc3ccccc3o2)nc2sc3c(c12)CCCC3`: the cytotoxicity was 57.9% (active).
With `CC(=O)Oc1c(S(=O)(=O)c2ccc(C)cc2)c(C)nn1C(C)(C)C` the figure was 3.3%; with `Cc1cc(NC(=O)CSc2nnc3c(C)cc4cc(C)c(C)cc4n23)no1`, 10.3%; with `CCN(CC)C(=O)Oc1ccc2c(=O)c(-c3ccc(OC)cc3)coc2c1`, -3.7%.
With `Cn1nccc1/C=C(/C#N)S(=O)(=O)c1ccccc1`, the cytotoxicity is -21.9%.
With `Cc1ccc(S(=O)(=O)CCC(=O)OCC(=O)Nc2cc(C)on2)cc1` the figure was -22.1%; with `CCN(CC)c1ccc(-c2nn3c(-c4cccnc4)nnc3s2)cc1`, 56.4% (active); with `Cc1ccc(CNC2=NCCCCC2)n1C`, 0.1%.
As to `CCCSc1nnc(NC(=O)Nc2ccccc2)s1`, the cytotoxicity was -9.2%.
As for `Cc1cccc(N2CCN(C(=O)COc3cc(=O)n(C)c4ccccc34)CC2C)c1` (centres undefined), the cytotoxicity was -5.4%.
`COc1ccc(NC(=O)CSc2nnc(-c3ccncc3)n2CC2CCCO2)c(OC)c1` (centres undefined): the cytotoxicity is -18.3%.
Consider `CCCS(=O)(=O)N1CCCC(C(=O)NCCc2ccc(Cl)cc2)C1` (centres undefined), for which the cytotoxicity is -3.4%.
Turning to `Cc1nc(SCC(=O)N2CCN(c3ccccc3)CC2)c2oc3ccccc3c2n1`, the cytotoxicity is 54.9% (active).
The same measure for `O=C1Nc2ccccc2C12OCC(COc1ccc(Cl)cc1)O2` (centres undefined): 36.3%; for `COc1ccc(C(=O)N2CCN(c3cccc(Cl)c3)CC2)c(OC)c1`: 50.5% (active); for `N#Cc1nc(COc2ccc(-c3ccccc3)cc2)oc1NCCCN1CCOCC1`: 50.8% (active).
Take `Cc1cccc(N2CCN(C(=O)CCn3c(=S)[nH]c4cc5c(cc4c3=O)OCO5)CC2C)c1` (centres undefined): the cytotoxicity was 62.5% (active).
As for `Nc1ncnc2c1ncn2[C@@H]1O[C@H](CO)[C@@H](O)[C@H]1O`, the cytotoxicity was -17.3%.
Take `COc1cc(C2Nc3cccc4cccc(c34)N2)cc(OC)c1O`: the cytotoxicity is 41.5%.
As to `OCCNCc1ccc(OC2CCCC2)cc1`, the cytotoxicity was 5.4%.
As to `O=C(NC1CCCCC1)C1CCN(S(=O)(=O)c2cccc3cccnc23)CC1`, the cytotoxicity is -12.2%.
The same measure for `CN(c1ccccc1)S(=O)(=O)c1ccc(C(=O)Nc2nnc(-c3ccc(F)cc3)o2)cc1`: 62.8% (active).
Regarding `COC(=O)c1sc(N)c(C(=O)OC)c1COC(=O)c1c(C)noc1C`, the cytotoxicity was 56.4% (active).
`O=C(c1ccc(F)cc1)c1ccc(N2CCCC2)cc1`: the cytotoxicity was -11%.
Regarding `CCN(CC)S(=O)(=O)c1ccc(N2CCCC2)c(C(=O)OCC(=O)/C(C#N)=C(\C)N)c1`, the cytotoxicity is 10.5%.
As for `COc1ccc(N2CCN(Cc3nc(N)nc(Nc4ccc(C)c(Cl)c4)n3)CC2)cc1`, the cytotoxicity was 19.1%.
As for `CCOc1ccccc1NC(=O)N1C2CCCC1CC(NC(=O)C1CC1)C2` (centres undefined), the cytotoxicity is -3.2%.
On to `N=c1c(C(=O)NCc2ccc(F)cc2)cc2c(=O)n3ccccc3nc2n1Cc1ccco1`, for which the cytotoxicity is -3.9%.
For the compound `O=C(c1ccc(Cn2cc(Cl)cn2)o1)N1CCN(Cc2ccc3c(c2)OCO3)CC1`, the cytotoxicity is 12%.
Take `COc1ccc2[nH]c(=O)c(CN(Cc3ccco3)C(=O)c3ccccc3)cc2c1`: the cytotoxicity is -1.9%.
The same measure for `CCc1nnc(NC(=O)c2ccc(S(=O)(=O)N(CC(C)C)CC(C)C)cc2)o1`: 47.6%; for `Cc1cccc(C(=O)NC2CC3CCCC(C2)N3C(=O)NC2CCCCC2)c1` (centres undefined): -1.9%; for `O=C(c1noc2c1CCCC2)N1CCN(C(c2ccccc2)c2ccccc2)CC1`: 2.5%.
With `CC(=O)c1c(C)[nH]c(C(=O)N2CCCCCC2)c1C` the figure was -5.8%; with `COc1ccccc1-c1nnc2sc(-c3ccc(N(C)C)cc3)nn12`, 44%.
For `COc1cccc(-c2nn(-c3ccccc3)cc2CO)c1`, the cytotoxicity was 7.7%.
The same measure for `Cc1ccc2[nH]c3c(c2c1)CCc1cn[nH]c1-3`: 35.6%.
With `Cc1cc(O)cc(=O)n1Cc1ccco1` the figure was -8.3%.
As to `CN(Cc1ccccc1)C(=O)C1CCN(Cc2ccc(F)cc2)CC1`, the cytotoxicity was 8.6%.
Consider `FC(F)(F)c1cc(-c2ccco2)nc(-n2cnc3ccccc32)n1`, for which the cytotoxicity was 41.5%.
`Cc1nn2c(-c3ccc(Cl)cc3Cl)nnc2s1`: the cytotoxicity is -0.2%.
Regarding `O=C(OCCCc1ccncc1)c1ccc(S(=O)(=O)N2CCOCC2)cc1`, the cytotoxicity is -10.8%.
As to `Cc1c(N=C2SCC(=O)N2c2c(C)n(C)n(-c3ccccc3)c2=O)c(=O)n(-c2ccccc2)n1C`, the cytotoxicity was 15.2%.
The same measure for `COc1ccc(-c2noc(COc3ccc4ccccc4c3Br)n2)cc1OC`: 58% (active).
In the case of `CCn1c(=O)c(C(=O)NCCCO)c(O)c2ccccc21`, the cytotoxicity is 70.7% (active).
The same measure for `CCC(=O)Nc1ccc(NC(=O)c2cc3ccccc3o2)cc1`: -17.1%; for `Cc1ccc(NC(=O)CCn2c(=O)oc3ccccc32)c(C)c1`: -9.2%; for `CCOC(=O)C1=C(C)NC(SCC(=O)Nc2nc(C)cs2)=C(C#N)C1c1cccs1` (centres undefined): 92.7% (active).
Turning to `COc1cc(NS(=O)(=O)c2ccc(NC(=O)C3CCCO3)cc2)nc(OC)n1` (centres undefined), the cytotoxicity was -15.8%.
The same measure for `CCOC(=O)N1CCN(C(=O)c2c(O)c3cccc4c3n(c2=O)CC4)CC1`: -3%; for `CC(=O)c1sc(NC(=O)C2(F)C(F)(F)C(F)(F)C(F)(F)C(F)(F)C2(F)F)nc1C`: 51% (active); for `Oc1ccc2ccccc2c1/C=N/n1cnnc1`: 18.6%.
With `O=C(CSCc1ccco1)c1cccs1`, the cytotoxicity is -15.8%.
With `Cc1ccc(C)c(S(=O)(=O)NC(CCC(N)=O)C(=O)O)c1` (centres undefined) the figure was 5%.
As for `CCOC(=O)N1CCC(N2CCN(S(=O)(=O)CC)CC2)CC1`, the cytotoxicity was 3.6%.
For `O=C(CSc1nc(Nc2ccccc2)nc(N2CCOCC2)n1)Nc1ccc2c(c1)OCCO2`, the cytotoxicity was 11.5%.
For `Cc1c(-c2ccccc2)nc(N)c(C#N)c1-c1ccco1`, the cytotoxicity was -7.4%.
In the case of `CCN(CC)C(=O)Oc1ccc2c(=O)c(-c3ccccc3)coc2c1`, the cytotoxicity was -28%.
Regarding `CC(C)(O)c1cc(=O)sc2nc3ccccc3n12`, the cytotoxicity is -10.2%.
Turning to `Cc1nn(C)c(C)c1S(=O)(=O)NC1CCCC1`, the cytotoxicity is -13%.
Take `COc1ccc(Br)cc1C(=O)Nc1cccc(NC(=O)c2ccco2)c1`: the cytotoxicity is 0.2%.
The same measure for `COc1ccc(CN(C(=O)CSc2nnc(-c3ccc(F)cc3)o2)c2ccc(F)cc2)cc1`: -9.8%; for `COc1ccc(S(=O)(=O)NC2CC3CCC2C3)cc1Cl` (centres undefined): 5%; for `CC(C)c1ccc(O)c(N)c1`: 8%.
